Some structures have more than one record in an assay (separate samples or runs), and their calls can disagree. Calls of active or inactive are those of the source. Rule for the calls: active = hit-call score of the fitted dose curve at least 0.9, where 1 is the maximum; inactive = score below 0.9.
Experiment: CCTE_Padilla_ZF_Score.Living: CCTE's 144 Hour Post-fertilization zebrafish Assay Score for Viability, Padilla Lab (AID 2284410);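 note: larval death at 6 dpf judged by absent heartbeat or coagulation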
Protocol: CCTE_Padilla_ZF_Phenotype_Score is a whole embryo, multiplexed assay using zebrafish ova exposed for 144 hours post fertilization on a 96-well plate.CCTE_Padilla_ZF_Score.Living is one of one assay component(s) measured or calculated from the CCTE_Padilla_ZF_Phenotype_Score assay. It is designed to make measurements of zebrafish development as detected with brightfield microscopy of developing zebrafish embryos.Data from the assay component CCTE_Padilla_ZF_Score.Living was analyzed into 1 assay endpoints. This assay endpoint, CCTE_Padilla_ZF_Score.Living, was analyzed in the positive analysis fitting direction relative to DMSO as the negative control and baseline of activity. Using a type of viability reporter, gain-of-signal activity can be used to understand changes in developmentals as they relate to the whole embryo. To generalize the intended target to other relatable targets, this assay endpoint is annotated to the zebrafish development intended target family, where the subfamily is embryonic mortality.
Zebrafish husbandry: Wild type adult zebrafish (Danio rerio; undefined outbred stock obtained from Aquatic Research Organisms, Hampton, NH, 03842) were housed in an AAALAC-approved animal facility at 28C with a 14:10 h light: dark cycle (lights on at 08:30 h). Adult fish (2-3 females per male; density = 15-20 adults per tank) were kept in one of several 9-liter (L) flow-through colony tanks (Aquaneering Inc., San Diego, CA). All adults in a colony tank were placed in a 2 L (static) breeding tank (Aquatic Habitats, Apopka, FL) one hour prior to light onset. Typically, adults from two to three colony tanks were mated on the same day. Two hours after light onset the adults were returned to the colony tank. All embryos were gathered from each breeder tank, pooled, and placed in a 28C water bath for 2 h, followed by two washes with 0.06% bleach (v/v) in 10% Hanks' Balanced Salt Solution (13.7 mM NaCl 0.54 mM KCl, 25 uM Na2HPO4, 130 uM CaCl2 100 um MgSO4 and 420 um NaHCO3,), hereafter referred to as Hanks' solution, for 5 min in order to remove any residual bacteria or fungi. Immediately following washing, the embryos were examined, and healthy embryos were separated from dead or unfertilized eggs and moved into fresh Hanks'. Chemical exposures: Zebrafish embryos were exposed in 96-well plates. Between 6- and 8-hours post fertilization (hpf), healthy embryos (with chorions) were transferred, one embryo per well, into 96 well (0.5 mL) microtiter plates (Cell Culture-Treated, Flat-Bottom Microplate 96 well [Corning Costar, Kennebunk, ME; Cat 09-761-145]) filled with 200 uL of Hanks' solution. A random number generator was used to assign the order in which the rows of embryos were plated in 96 well plates each week. After plating, the embryos were dosed with 0.8 uL of the chemical dosing solution then immediately sealed with AlumaSeal II (Excel Scientific Inc, Victorville, CA) to prevent volatilization of the chemicals, and then placed in a leakproof secondary container. These containers were placed in an incubator maintained on a 14:10 h light: dark cycle at 26C for rearing. On 5 dpf, live larvae were gently moved out of the plate with test chemicals and into a new 96 well mesh plate (Millipore Corp., Bedford, MA) with just the Hanks' solution. Once within the mesh well plate, the animals were rinsed with 400 uL of fresh Hanks' three times, and then the plates were covered with a non-adhesive material (Microseal A, BioRad, Hercules, CA), plate lid added, and then plate sides wrapped in Parafilm (PM992, Bermis Company, Neenah, WI), and returned to the incubator. […]
With O=S(=O)(O)C(F)(F)C(F)(F)C(F)(F)C(F)(F)C(F)(F)C(F)(F)F the AC50 was 88.7 µM (active) and the outcome was “inactive”. For O=C(O)C(F)(F)C(F)(F)C(F)(F)C(F)(F)C(F)(F)F, the outcome was “inactive”. For O=C(O)C(F)(F)C(F)(F)C(F)(F)C(F)(F)C(F)(F)C(F)(F)C(F)(F)C(F)(F)F, the AC50 was 81.2 µM (active). With NS(=O)(=O)C(F)(F)C(F)(F)C(F)(F)C(F)(F)C(F)(F)C(F)(F)C(F)(F)C(F)(F)F the AC50 was 1.76 µM (active). In the case of O=C(O)C(F)(F)C(F)(F)C(F)(F)C(F)(F)C(F)(F)C(F)(F)C(F)(F)C(F)(F)C(F)(F)F, the AC50 is reported as 17.5 µM (active). In the case of O=S(=O)(O)C(F)(F)C(F)(F)C(F)(F)C(F)(F)F, the outcome is reported as “inactive”.

Experiment: CCTE_Padilla_ZF_Score.General: CCTE's 144 Hour Post-fertilization zebrafish Assay Score for General Malformation, Padilla Lab (AID 2284411)
Outline: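 Wild-type zebrafish embryos were plated singly at 6-8 hpf in 10% Hanks' and exposed in sealed wells at 26C until rinsed on 5 dpf. At 6 dpf two blinded assessors scored mortality, hatching and malformations by stereomicroscopy; gain-of-signal versus DMSO.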
For Oc1c(Cl)c(Cl)c(Cl)c(Cl)c1Cl, the AC50 was 0.681 µM (active). In the case of O=S(=O)(O)C(F)(F)C(F)(F)C(F)(F)C(F)(F)C(F)(F)C(F)(F)F, the AC50 is reported as 83.7 µM (active) and the outcome is reported as “inactive”. In the case of O=C(O)C(F)(F)C(F)(F)C(F)(F)C(F)(F)C(F)(F)F, the outcome is reported as “inactive”. With O=C(O)C(F)(F)C(F)(F)C(F)(F)C(F)(F)C(F)(F)C(F)(F)C(F)(F)C(F)(F)F the AC50 was 31.2 µM (active). For NS(=O)(=O)C(F)(F)C(F)(F)C(F)(F)C(F)(F)C(F)(F)C(F)(F)C(F)(F)C(F)(F)F, the AC50 was 0.453 µM (active). In the case of O=C(O)C(F)(F)C(F)(F)C(F)(F)C(F)(F)C(F)(F)C(F)(F)C(F)(F)C(F)(F)C(F)(F)F, the AC50 is reported as 11.5 µM (active). With O=S(=O)(O)C(F)(F)C(F)(F)C(F)(F)C(F)(F)F the outcome was “inactive”.

Reference: PubChem BioAssay (EPA / NIEHS)
